The record followed here is PubChem BioAssay (Tox21).

Values without a mark were called inactive. Inconclusive results are not listed. The source made the active and inactive calls. Unless noted, the call rests on the fitted dose curve.

The nature of assay [1]: Nuclear factor erythroid 2-related factor 2/antioxidant responsive element (Nrf2/ARE) small molecule agonists: qHTS cell viability counter screen in human keratinocytes (AID 1919968; active means well fitted curve in the direction sought with a large enough effect in the repeat runs; an effect the other way counts as inactive or inconclusive; further: nearly all actives have a fitted effect of over 55% in size). Put shortly: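 Stably transfected HaCaT (KeratinoSens), 1,500/well. Test agents in DMSO were applied for 23 h, 37 C/5% CO2. CellTiter-Fluor was incubated 1 h before the fluorescence read.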
Background: Quantitative high-throughput screening tests each substance at several concentrations.

A short description of assay [2]: Nuclear factor erythroid 2-related factor 2/antioxidant responsive element (Nrf2/ARE) small molecule agonists: luciferase reporter gene qHTS assay in human keratinocytes (AID 1919969). Further: nearly all actives have a fitted effect of over 35% in size. Background: A reporter such as luciferase makes a cellular process visible.
The target of assay [3] is Gonadotropin-releasing hormone receptor (Homo sapiens) (UniProt P30968). Kind of assay: Human gonadotropin-releasing hormone receptor (GnRHR) small molecule agonists, calcium flux assay in GnRHR-HEK293 cells (AID 1920063). Further: nearly all actives have a fitted effect of over 35% in size. Put shortly:
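Stable human GnRHR HEK293 line. 18 h plating, then calcium dye for 1 h at 37 C. Agonist-mode compound addition from DMSO stocks; fluorescence monitored 3 min.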
(Calcium assays in cells follow changes in intracellular calcium, usually with a dye or a luminescent sensor.)

For assay [4], the target named is KiSS-1 receptor (Homo sapiens) (UniProt Q969F8). Kind of assay: Human kisspeptin (KISS1R) small molecule agonists, calcium flux assay in KISS1R-HEK293 cells (AID 1920064; active means well fitted curve in the direction sought with a large enough effect in the repeat runs; an effect the other way counts as inactive or inconclusive). Put shortly: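 After overnight (18 h) culture at 37 C/5% CO2, human KISS1R-HEK293 cells received calcium dye for 1 h, then test compound; emission at 540 nm (excitation 480 nm) was tracked for 3 min.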
Chain of KiSS-1 receptor (Homo sapiens) (Q969F8 whole entry, looked up): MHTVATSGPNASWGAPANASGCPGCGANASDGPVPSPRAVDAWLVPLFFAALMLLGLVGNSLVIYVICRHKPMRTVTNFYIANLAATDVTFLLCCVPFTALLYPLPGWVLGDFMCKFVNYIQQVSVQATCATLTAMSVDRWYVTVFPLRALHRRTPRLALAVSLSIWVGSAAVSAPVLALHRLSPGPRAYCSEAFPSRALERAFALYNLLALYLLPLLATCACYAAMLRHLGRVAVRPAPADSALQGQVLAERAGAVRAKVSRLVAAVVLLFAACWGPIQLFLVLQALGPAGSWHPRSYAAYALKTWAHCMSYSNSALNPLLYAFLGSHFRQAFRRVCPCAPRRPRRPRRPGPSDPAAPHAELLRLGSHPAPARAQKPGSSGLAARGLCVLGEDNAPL

A short description of assay [5]: G protein-coupled receptor (GPCR) small molecule agonists, calcium flux assay: HEK293 wild type cell line counter screen (AID 1920065). Put shortly:
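Following 18 h incubation at 37 C/5% CO2, plates got calcium dye for 1 h; compounds, ATP or DMSO were then pinned in and fluorescence followed kinetically (480/540 nm).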

Assay [6] can be described thus: p53 small molecule agonists, cell-based qHTS assay with human liver microsomes (AID 1963577).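 Further: p53 response element beta-lactamase reporter cells with liver microsomes plus NADPH.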 Put shortly: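 With metabolic activation: human liver microsomes (0.5 mg/mL final) plus NADPH (0.5 mg/mL final) added alongside compounds to p53RE-bla cells; 16 h 37 C exposure; beta-lactamase read by LiveBLAzer fluorescence.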
Assay [7] is described as follows: p53 small molecule agonists, cell-based qHTS assay with rat liver microsomes (AID 1963578). Put shortly: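 Metabolic activation by rat liver microsomes and NADPH, each 0.5 mg/mL final, added right after compounds to p53RE-bla reporter cells (4,000/well, plated 5 h earlier). 16 h at 37 C, then LiveBLAzer substrate for 2 h at room temperature in the dark; fluorescence read-out.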

Assay [8] can be described thus: p53 small molecule agonists, cell-based qHTS assay with human liver microsomes: qHTS cell viability counter screen (AID 1963579). Further: nearly all actives have a fitted effect of over 45% in size. Put shortly: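 Metabolic activation used human liver microsomes and NADPH, both 0.5 mg/mL final, over 16 hours at 37 C on p53RE-bla cells (4,000/well). Cytotoxicity measured by CellTiter-Glo luminescence, 30 min at room temperature.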
Assay [9] can be described thus: p53 small molecule agonists, cell-based qHTS assay: qHTS cell viability counter screen (AID 1963581). Further: nearly all actives have a fitted effect of over 45% in size. Put shortly:
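qHTS counter screen: 16 h compound exposure at 37 C of p53RE-bla HCT-116 cells (4,000 per well, seeded 5 h prior), cell viability by ATP luminescence.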

Assay [10] in a line: p53 small molecule agonists, cell-based qHTS assay (AID 1963582; active means well fitted activation curve with a large enough effect in the signal ratio in the repeat runs, not every such curve was filed as active; the % refers to the signal ratio). Put shortly: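 Measured: fluorescence from cleaved LiveBLAzer substrate. System: p53RE-bla cells, 16 h compound treatment at 37 C, 2 h substrate step at room temperature.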
Assay [11] has as its target 5-hydroxytryptamine receptor 2A (Homo sapiens) (UniProt P28223). Kind of assay: 5-hydroxytryptamine receptor 2A (HTR2A) small molecule antagonists, cell-based qHTS assay (AID 1963586). Further: nearly all actives have a fitted effect of over 45% in size. Further: potency means the concentration at half of the fitted maximal effect. Put shortly: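 CHO cells stably expressing human HTR2A were plated for 18 h at 37 C, then loaded with calcium dye for 1 h. Compounds were preincubated 5 min at room temperature before DOI (4 nM solution) was added. Kinetic fluorescence was read for 3 min.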

Assay [12] shares this target. Kind of assay: 5-hydroxytryptamine receptor 2A (HTR2A) small molecule agonists, cell-based qHTS assay (AID 1963587). Further: nearly all actives have a fitted effect of over 30% in size. Put shortly:
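Kinetic calcium-flux fluorescence (2 min, 1 sec intervals) after compound addition in agonist mode. HTR2A-CHO cells were cultured 18 h, then dye-loaded 1 h at 37 C.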

Assay [13] addresses Muscarinic acetylcholine receptor M1 (Homo sapiens) (UniProt P11229). Kind of assay: Cholinergic receptor muscarinic 1 (CHRM1) small molecule agonists, cell-based qHTS assay (AID 1963589). Further: nearly all actives have a fitted effect of over 35% in size. Put shortly:
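Kinetic fluorescence (1 s intervals) of calcium-sensitive dye in human M1 CHO cells after compound addition; cells pre-incubated 18 h at 37 C/5% CO2 and dye-loaded 1 h.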

Assay [14] in a line: cAMP Responsive Elements (CRE) small molecule antagonists, cell-based qHTS assay (AID 1963591; active means well fitted inhibition curve with a large enough effect in the signal ratio in the repeat runs, not every such curve was filed as active; the % refers to the signal ratio). Put shortly:
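Reporter line CRE-bla HEK 293T in dialyzed-FBS DMEM; cells preincubated 18 h, treated 3 h with compound plus NKH477 (0.25 uM final); LiveBLAzer FRET, 2 h RT.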

The target of assay [15] is Beta-2 adrenergic receptor (Homo sapiens) (UniProt P07550). Kind of assay: Adrenergic beta2 receptor (ADRB2) small molecule antagonists, cell-based qHTS assay (AID 1963592). Further: series mostly up to about 92 µM; nearly all actives have a fitted effect of over 50% in size. Put shortly: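 Assay format: CHO-ADRB2 cells, 18-20hr seeding at 37C/5% CO2, then compound plus 1nM isoproterenol agonist mix for 0.5hr RT. Homogeneous time-resolved fluorescence cAMP detection after 1hr, expressed as 665/615 nm ratio.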
Chain of Beta-2 adrenergic receptor (Homo sapiens) (P07550 whole entry, looked up): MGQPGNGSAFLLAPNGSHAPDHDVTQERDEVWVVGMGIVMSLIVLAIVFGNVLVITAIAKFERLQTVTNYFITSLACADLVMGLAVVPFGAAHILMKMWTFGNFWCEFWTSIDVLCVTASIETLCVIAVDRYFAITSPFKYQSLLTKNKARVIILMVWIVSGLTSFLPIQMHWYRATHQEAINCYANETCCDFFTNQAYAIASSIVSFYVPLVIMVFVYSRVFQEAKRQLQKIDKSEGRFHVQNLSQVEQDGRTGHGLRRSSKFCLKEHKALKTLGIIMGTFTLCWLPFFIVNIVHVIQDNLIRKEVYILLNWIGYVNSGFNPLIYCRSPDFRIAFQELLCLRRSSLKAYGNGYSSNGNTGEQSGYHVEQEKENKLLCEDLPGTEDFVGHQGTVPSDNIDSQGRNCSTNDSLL

The target in assay [16] is D(2) dopamine receptor (Homo sapiens) (UniProt P14416). Kind of assay: Dopamine D2 receptor (DRD2) small molecule agonists, cell-based qHTS assay (AID 1963594). Further: nearly all actives have a fitted effect of over 35% in size. Put shortly: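 cAMP accumulation in DRD2-HEK293 cells measured by HTRF after 1 h detection; compounds added 10 min before NKH477 (200nM […]) forskolin-analogue stimulation, 30 min at room temperature, with Ro20-1724 present at 0.1 mM final.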
Chain of D(2) dopamine receptor (Homo sapiens) (P14416 whole entry, looked up): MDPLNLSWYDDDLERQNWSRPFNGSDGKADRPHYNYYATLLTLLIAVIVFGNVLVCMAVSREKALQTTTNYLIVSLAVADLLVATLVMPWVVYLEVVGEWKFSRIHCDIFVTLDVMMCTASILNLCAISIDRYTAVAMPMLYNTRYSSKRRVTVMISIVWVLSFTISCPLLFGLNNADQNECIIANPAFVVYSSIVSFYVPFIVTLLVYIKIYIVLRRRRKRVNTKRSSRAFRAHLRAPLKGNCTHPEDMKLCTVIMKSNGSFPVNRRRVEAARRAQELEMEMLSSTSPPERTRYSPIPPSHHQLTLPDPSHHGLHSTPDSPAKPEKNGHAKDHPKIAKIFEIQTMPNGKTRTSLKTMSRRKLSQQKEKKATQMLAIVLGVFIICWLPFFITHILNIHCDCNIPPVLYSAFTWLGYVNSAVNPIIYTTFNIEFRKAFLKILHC

Assay [17] shares this target. Kind of assay: Dopamine D2 receptor (DRD2) small molecule antagonists, cell-based qHTS assay (AID 1963595; active means well fitted inhibition curve with a large enough effect in the signal ratio in the repeat runs, with a control signal flat; the % refers to the signal ratio). Put shortly:
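Readout: HTRF cAMP, cAMP-d2 competing with cellular cAMP for anti-cAMP cryptate, read after 1 h. Cells: DRD2-HEK293. Conditions: 0.1 mM Ro20-1724, 12 nM quinpirole, 200 nM NKH477, 30 min RT.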

Assay [18] deals with Muscarinic acetylcholine receptor M1 (Homo sapiens) (UniProt P11229). Kind of assay: Cholinergic receptor muscarinic 1 (CHRM1) small molecule antagonists, cell-based qHTS assay (AID 1963588). Further: nearly all actives have a fitted effect of over 40% in size. Put shortly: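 Compounds were tested at 15 concentrations in three independent runs. Dye-loaded CHRM1-CHO cells were exposed 5 min at room temperature before stimulation by acetylcholine added at 50nM. Intracellular calcium was read kinetically on FDSS for 3 min.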
Chain of Muscarinic acetylcholine receptor M1 (Homo sapiens) (P11229 whole entry, looked up): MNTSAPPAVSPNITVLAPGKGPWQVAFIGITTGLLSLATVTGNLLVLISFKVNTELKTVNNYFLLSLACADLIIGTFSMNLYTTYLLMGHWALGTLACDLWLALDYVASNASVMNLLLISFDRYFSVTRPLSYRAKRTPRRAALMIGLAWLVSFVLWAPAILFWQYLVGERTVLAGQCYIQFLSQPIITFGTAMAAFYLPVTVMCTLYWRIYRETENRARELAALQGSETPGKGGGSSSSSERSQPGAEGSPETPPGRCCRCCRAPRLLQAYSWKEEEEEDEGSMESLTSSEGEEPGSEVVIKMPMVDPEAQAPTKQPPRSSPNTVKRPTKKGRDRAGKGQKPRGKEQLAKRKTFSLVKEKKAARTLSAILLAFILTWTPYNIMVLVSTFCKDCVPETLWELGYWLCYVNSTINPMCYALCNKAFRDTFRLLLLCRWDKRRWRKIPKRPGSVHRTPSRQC

Assay [19] can be described thus: cAMP Responsive Elements (CRE) small molecule agonists, cell-based qHTS assay (AID 1963590). Put shortly: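 Test agents in DMSO were incubated 3 h at 37 C/5% CO2 with CRE-bla HEK 293T cells seeded 18 h earlier; LiveBLAzer B/G FRET substrate was added and read after 2 h at room temperature.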

Chain of Gonadotropin-releasing hormone receptor (Homo sapiens) (P30968 whole entry, looked up): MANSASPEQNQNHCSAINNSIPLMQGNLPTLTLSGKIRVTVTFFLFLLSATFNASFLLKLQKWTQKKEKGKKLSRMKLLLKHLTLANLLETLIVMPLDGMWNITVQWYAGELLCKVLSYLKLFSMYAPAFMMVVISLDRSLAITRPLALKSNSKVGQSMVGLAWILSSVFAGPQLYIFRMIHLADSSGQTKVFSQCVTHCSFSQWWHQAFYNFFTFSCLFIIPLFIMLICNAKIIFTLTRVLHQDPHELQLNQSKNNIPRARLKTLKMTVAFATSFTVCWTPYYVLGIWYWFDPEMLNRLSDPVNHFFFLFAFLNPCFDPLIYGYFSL
Chain of 5-hydroxytryptamine receptor 2A (Homo sapiens) (P28223 whole entry, looked up): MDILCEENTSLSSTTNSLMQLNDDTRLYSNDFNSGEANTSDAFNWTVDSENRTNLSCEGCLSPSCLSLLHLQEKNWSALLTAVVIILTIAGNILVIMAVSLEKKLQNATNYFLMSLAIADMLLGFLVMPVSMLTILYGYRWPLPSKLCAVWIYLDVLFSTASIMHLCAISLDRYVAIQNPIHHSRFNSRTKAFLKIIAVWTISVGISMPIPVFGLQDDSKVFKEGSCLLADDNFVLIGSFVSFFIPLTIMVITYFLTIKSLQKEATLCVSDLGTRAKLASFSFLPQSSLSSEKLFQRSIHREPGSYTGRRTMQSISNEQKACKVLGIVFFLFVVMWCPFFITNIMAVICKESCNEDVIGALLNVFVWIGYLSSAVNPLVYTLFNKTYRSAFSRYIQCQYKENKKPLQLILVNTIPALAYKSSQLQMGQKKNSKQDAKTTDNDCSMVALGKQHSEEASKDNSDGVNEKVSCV

On to `CCCCOCCOC(=O)COc1cc(Cl)c(Cl)cc1Cl`, for which the Potency result in [1], in assay [2], in assay [3], in assay [6], in [7] and in assay [8] was “inactive” throughout. Besides, the Potency entry in assay [9], in assay [10], in [12], in assay [13], in assay [14] and in [15] was “inactive” throughout. In addition, the Potency result in assay [16] and in assay [17] was “inactive” each time. Moreover, the outcome in [4] and in [5] was inactive. Further, the Potency in assay [11] is 9.42 µM (active).
On to `CC(=O)[C@H]1CC[C@H]2[C@@H]3C[C@H](C)C4=CC(=O)CC[C@]4(C)[C@H]3[C@@H](O)C[C@]12C`, for which the Potency result in assay [1], in [2], in [3], in assay [6], in assay [7] and in [8] was “inactive” throughout. For the same molecule, the Potency result in assay [9], in assay [10], in assay [12], in assay [18], in assay [13] and in assay [19] was “inactive” throughout. Besides, the Potency result in assay [15] and in assay [17] was “inactive” throughout. For the same molecule, the outcome in [4] and in assay [5] was inactive.
Consider `CCO[Si](C)(CCCOCC1CO1)OCC` (stereo unspecified), for which the Potency result in [1], in assay [2], in assay [3], in assay [6], in assay [7] and in [8] was “inactive” throughout. The Potency entry in [9], in assay [10], in assay [11], in [18], in assay [13] and in assay [15] was “inactive” throughout. The Potency result in assay [16] and in assay [17] was “inactive” in each case. Besides, the result in assay [4] and in assay [5] was inactive.
On to `Cc1cc(NS(=O)(=O)c2ccc(N)cc2)nc(C)n1`, for which the Potency entry in [1], in assay [2], in assay [3], in [6], in [7] and in assay [8] was “inactive” in each case. Further, the Potency entry in assay [9], in assay [10], in assay [12], in [18], in assay [13] and in assay [19] was “inactive” each time. The Potency entry in assay [14], in assay [15], in assay [16] and in assay [17] was “inactive” each time. Moreover, the result in [4] and in assay [5] was inactive.
`[O-][n+]1cccc(CO)c1`: the Potency result in assay [1], in [2], in assay [3], in assay [6], in assay [7] and in assay [8] was “inactive” throughout. In addition, the Potency entry in assay [9], in assay [10], in assay [12], in assay [18], in [13] and in assay [19] was “inactive” each time. Also, the Potency entry in assay [14], in assay [15], in assay [16] and in assay [17] was “inactive” throughout. The outcome in [4] and in assay [5] was inactive.
Turning to `OC[C@@H](O)[C@H](O)[C@@H](O)[C@@H](O)CO`, the Potency entry in assay [1], in assay [2], in assay [3], in assay [6], in [7] and in [8] was “inactive” each time. Further, the Potency result in assay [9], in assay [10], in [19], in assay [14], in assay [15] and in [16] was “inactive” throughout. Moreover, the Potency entry in assay [17] was “inactive”. The result in assay [4] and in assay [5] was inactive.
As to `O=Cc1ccccc1[N+](=O)[O-]`, the Potency entry in assay [1], in assay [2], in assay [3], in assay [6], in assay [7] and in [8] was “inactive” each time. The Potency result in assay [9], in assay [11], in [12], in [18], in assay [19] and in assay [15] was “inactive” in each case. For the same molecule, the Potency result in [16] and in assay [17] was “inactive” each time. The outcome in assay [4] and in [5] was inactive.
